Bioassay records deposited in PubChem by National Center for Advancing Translational Sciences (NCATS).
Sampled rows, rich in hits. Any-hit rate of the full collection: about 5.8%.
MCF10A rereplic – DNA re-replication induction in MCF 10a cells | Potency, µM (top dose mostly 46.1 µM), for inactives: top-dose activity, positive = re-replication, usual class: activators | 2.9% of 350,000 active | MCF 10A DNA re-replication, Hoechst nuclear intensity, 48 h | AID 624296; also: % of control where 0% means no effect; nearly all actives have a fitted effect of over 50% in size
12-LOX inh – blocks human arachidonate 12S-lipoxygenase; Potency, µM (top dose mostly 108 µM), inactives show at the highest dose activity change, negative = inhibition, actives largely listed as inhibitors; purified 12hLO, xylenol orange hydroperoxide absorbance; 1.1% of 580,000 active; also: % is scaled to controls: 0 for no effect and ±100 for the full control effect
Target sequence (P18054 whole entry, looked up): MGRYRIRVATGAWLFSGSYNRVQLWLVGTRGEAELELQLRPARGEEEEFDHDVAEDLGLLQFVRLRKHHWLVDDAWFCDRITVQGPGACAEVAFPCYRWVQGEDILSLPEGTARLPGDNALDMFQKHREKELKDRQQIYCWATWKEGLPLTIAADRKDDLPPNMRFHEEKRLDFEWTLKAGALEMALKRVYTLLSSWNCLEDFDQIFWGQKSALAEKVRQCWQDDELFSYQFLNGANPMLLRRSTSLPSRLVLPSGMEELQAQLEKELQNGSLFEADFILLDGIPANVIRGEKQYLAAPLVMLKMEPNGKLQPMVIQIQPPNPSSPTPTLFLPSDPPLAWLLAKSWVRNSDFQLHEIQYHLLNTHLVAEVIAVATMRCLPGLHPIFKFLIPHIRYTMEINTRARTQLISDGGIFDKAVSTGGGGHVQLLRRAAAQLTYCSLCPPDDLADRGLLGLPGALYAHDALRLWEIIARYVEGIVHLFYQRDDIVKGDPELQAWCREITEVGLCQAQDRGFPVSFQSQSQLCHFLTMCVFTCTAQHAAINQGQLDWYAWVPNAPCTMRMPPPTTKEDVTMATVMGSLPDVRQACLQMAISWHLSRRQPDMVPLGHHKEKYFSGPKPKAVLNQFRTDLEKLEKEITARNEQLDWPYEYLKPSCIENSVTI
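Purified human 12hLO (150 nM final) in 25 mM Hepes, 0.01% Triton X-100, pH 7.0 was preincubated 15 min at room temperature with compound. Then 40 uM arachidonic acid was added, 30 min. Hydroperoxide was read by Fe-XO absorbance ratio 573/405 nm.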
SW480 rereplic – induces DNA re-replication in SW480 colon adenocarcinoma cells; Potency, µM (top dose mostly 46.1 µM), without a hit: top-dose re-replication activation, usual class: activators; 1.8% of 340,000 active; SW480 DNA re-replication, Hoechst DNA content imaging, 48 h; also: % of control where 0% means no effect; nearly all actives have a fitted effect of over 55% in size
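SW480 cells exposed to compounds for 48 hr at 37 C, 5% CO2, then Hoechst-stained 40 min. Nuclear DNA content imaged by fluorescence scanning (405 nm excitation, 500-530 nm emission); re-replication scored as increased high-intensity nuclei.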
KB-V1 MDR tox – KB-V1 MDR subline cytotoxicity; KB-V1 MDR cells viability, CellTiter-Glo, 72 h; Potency, µM (highest dose often 46.1 µM), usual class: cytotoxic; 3.4% of 400,000 active; AID 1347076; also: % is scaled to controls: 0 for no effect and ±100 for the full control effect; nearly all actives have a fitted effect of over 60% in size
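KB-V1 MDR subline cells in DMEM (phenol-red free, 10% FBS) exposed to compounds in qHTS concentration series for 72 h at 37 degrees C. Viability read by CellTiter-Glo luminescence; concentration-effect curves fitted after normalization and correction.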
PINK1 expr mod – modulators of PINK1 expression | PINK1 immunofluorescence, high-content cytometry, 24 h | Potency, µM (top dose mostly 76.6 µM), inactives show at the top dose activation (PINK1 increase), hits mostly activators | 0.2% of 410,000 active | AID 624263; active = well fitted activation curve with a large enough effect; inconclusive = small, poorly fitted or top-dose-only effect; cell line not stated here; also: % of control where 0% means no effect; nearly all actives have a fitted effect of over 65% in size
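PINK1 protein level read as immunofluorescence by microplate cytometer in a fixed, stained stable cell line after 24 h exposure to five compound concentrations, with CCCP as control.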
KB-3-1 tox – kills parental KB-3-1 adenocarcinoma cells; KB-3-1 viability, CellTiter-Glo ATP luminescence, 72 h; Potency, µM (series often up to 46.1 µM), hits mostly cytotoxic; 1.4% of 400,000 active; AID 1347075; also: % is scaled to controls: 0 for no effect and ±100 for the full control effect; nearly all actives have a fitted effect of over 60% in size
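Screening of KB-3-1 cells (DMEM, 10% FBS, phenol-red free) ran from lowest to highest compound concentration; after 72 h at 37 °C viability was read luminescently and curves fitted.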
The depositor's hits bear a star; i = inactive; u = inconclusive; x = no result shown; [ ] = remark or other dose. Unless noted, calls follow the shape of the dose curve; as a rule, active = well fitted curve in the direction sought with a large enough effect; inconclusive = small, poorly fitted or top-dose-only effect, or another doubt; inactive = no such curve, though single readings can be large; an effect the other way counts as inactive or inconclusive. Potency is read from the fitted curve at half-maximal effect.

SMILES	MCF10A rereplic	12-LOX inh	SW480 rereplic	KB-V1 MDR tox	PINK1 expr mod	KB-3-1 tox
CCCCCCCC[n+]1cccc2c3ccccc3ccc21	u	u	u	i	25µM*	u
N#Cc1cccc(Oc2ccc(C(=O)OCC(=O)c3ccccc3)cc2)c1C#N	x	2%	x	x	x	x
O=C(O)C(c1ccccc1)N1C(=O)/C(=C\c2ccc(-c3ccc(Br)cc3)o2)SC1=S (stereo unspecified)	-11%	6.3µM*	-3%	i	0%	i
COc1ccc(S(=O)(=O)c2cnc3ccccc3n2)cc1	u	0%	u	i	-3%	i
CC(O)CNc1ccc(-c2nn(C)c(=O)c3ccccc23)cc1[N+](=O)[O-] (stereo unspecified)	4%	-57%	-4%	6.5µM*	0%	9.2µM*
CC(C)Cn1cc(C(=O)NCCCN2CCCC2=O)c2c3ccccc3n(C)c2c1=O	18%	u	-1%	5.8µM*	-2%[38.3 µM]	i
COc1cc(-c2nc3ccc(C)cn3c2NCc2ccccc2)ccc1-c1cccc(Cl)c1	u	u	u	i	4%	i
Cc1ccc(/C=c2\sc3nc(-c4ccccc4Br)nn3c2=O)o1	0%	u	-1%	i	0%	i
COc1ccc(S(=O)(=O)N(CC(C)C)C2CCS(=O)(=O)C2)cc1C (stereo unspecified)	x	2%	x	x	x	x
COc1cccc(N2CCN(C(=O)Cc3ccc(N4CCCC4=O)cc3)CC2)c1	x	19%	x	x	x	x
COc1ccccc1CNC(=O)C1CCN(S(=O)(=O)c2ccc3c(c2)OCCCO3)CC1	0%	-17%	21%	18µM*	2%	i
COc1cc(/C=C2\SC(=S)N(CCC(=O)Nc3ccc(O)cc3)C2=O)cc(OC)c1OC	16µM*	-22%	u	i	1%	i
CC(=O)Oc1ccc(C(=O)Nc2ccccc2C(=O)Nc2ccc(C(=O)O)cc2)cc1	-4%	4.5µM*	-29%	i	2%	i
COc1ccccc1C(c1nnnn1CCc1ccccc1)N1CCCCCC1 (stereo unspecified)	u	64%	u	16µM*	7%	i
CCSc1nnc(NC(=O)C(NC(=O)c2ccc(Cl)cc2)C(C)C)s1 (stereo unspecified)	2%	0%	-2%	12µM*	3%	i
Cc1nn(C)cc1C(=O)Nc1cc(Oc2ccc(Cl)cc2)cc([N+](=O)[O-])c1	97%	-26%	22%	u	u	21µM*
O=C(Nc1nc(-c2ccco2)c(-c2ccco2)s1)c1ccc(F)cc1F	u	u	-1%	i	u	i
O=C(CCc1cccnc1)Nc1nc(-c2ccc3c(c2)CCO3)cs1	x	-5%	x	x	x	x
Cc1c(N(Cc2ccccc2F)S(C)(=O)=O)c(=O)n(-c2ccccc2)n1C	x	26%	x	x	x	x
CCc1ccc(S(=O)(=O)NC(=S)Nc2ccccc2)cc1	0%	45µM*	-5%	i	0%	i
O=C(c1cc(-c2ccc3c(c2)OCCO3)nc2ccccc12)N1CCOCC1	x	-34%	x	x	x	x
CN(C)c1nc(N)nc(CSc2ccccc2Cl)n1	x	0%	x	x	x	x
C/C(=N\OCC(=O)N/N=C/c1ccc(C)cc1O)c1cccs1	4.1µM*	35%	6.5µM*	u	-3%	i
COc1cccc(C2CC(=O)Nc3nc(N)sc32)c1OCc1ccc(F)cc1 (stereo unspecified)	x	2µM*	x	x	x	x
Cc1ccc(C)c(OCCn2cc(/C=C(/C#N)C(=O)NCC3CCCO3)c3ccccc32)c1 (stereo unspecified)	u	-22%	25%	15µM*	3%	i
SMILES	MCF10A rereplic	12-LOX inh	SW480 rereplic	KB-V1 MDR tox	PINK1 expr mod	KB-3-1 tox
Nn1c(SC(C(=O)N2CCCCC2)c2ccccc2)nnc1-c1ccccc1F (stereo unspecified)	x	13%	x	x	x	x
CC(=O)N1CCc2cc(S(=O)(=O)NCCC(=O)N3CCN(Cc4ccccc4)CC3)ccc21	26%	-1%	3%	16µM*	0%[38.3 µM]	u
CN1CCc2nc3sc(C(=O)NCc4ccccc4)c(N)c3cc2C1	18µM*	-18%	-1%	i	2%	i
Cc1cc(F)ccc1-c1cccc(COc2cnc3c(ccn3CC(=O)O)c2)c1	x	-19%[176 µM]	x	x	x	x
Cc1ccc(OCc2ccc(C(=O)Nc3nc4ccccc4n3Cc3ccccc3)o2)c([N+](=O)[O-])c1	13µM*	10%	u	u	3%	i
CCOc1ccc2c(n1)CCN(C(=O)c1ccco1)C2	x	32%	x	x	x	x
Cc1cc(C)nc(N2CCC(C(=O)N3CCN(c4cc(Cl)ccc4C)CC3)CC2)n1	u	-20%	u	4.1µM*	5%[38.3 µM]	u
CCCNc1c(NC(=O)Nc2ccccc2F)c(=O)oc2ccccc12	x	-7%	x	x	x	x
Cn1ncc(Br)c1C(=O)N1CCc2ccccc21	4%	3%	0.52µM*	u	1%	i
Nc1nc(NCCCc2ccco2)cc(C2CC(O)C2)n1 (stereo unspecified)	x	35%	x	x	x	x
O=C(O)c1c(-c2ccc(Cl)cc2)cn2ccccc12	u	u	18µM*	i	2%	i
CC1CCC(C(=O)Nc2c(NC3CCCCC3)c3ccccc3oc2=O)CC1 (stereo unspecified)	x	-31%	x	x	x	x
Clc1cccc(OCCCn2ccnc2)c1	-1%	u	-6%	i	-1%	i
O=[N+]([O-])c1ccc(NN=Cc2cccc3ccccc23)nc1	u	u	3.3µM*	i	2%	u
OC(CN1CCCCC1)Cn1c2ccccc2c2cc(Br)ccc21 (stereo unspecified)	u	0%	u	16µM*	-3%	u
CCOc1cc(C)c(S(=O)(=O)Nc2ccccc2OCC)cc1C	x	-44%	x	x	x	x
O=C(NCc1ccccc1)C(c1ccc(-c2ccccc2)cc1)n1c(=O)c(-c2ccco2)nc2ccccc21 (stereo unspecified)	x	14µM*	x	i	x	i
COc1ccc(/C=C2/SC(=O)N(CC(=O)Nc3cc(C)on3)C2=O)cc1OC	4%	-19%	-7%	u	0%	i
O=C(c1cnn2c(C(F)(F)F)cc(-c3ccccc3)nc12)N1CCCCC1c1cccnc1 (stereo unspecified)	0%	0%	-2%	i	1%	i
COc1cccc(-c2cnc3c(NC=O)cc(-c4ccccc4)cn23)c1	x	-10%	x	7.3µM*	1%	5.2µM*
